The text below walks through data of PubChem BioAssay (NCI).

Structures are written as SMILES. This is part of a sample that, as a whole, favours compounds with a hit. Of some 83,000 tested, about 20% had one in any assay.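 Compound tested at a single concentration for 48 hours in 96-well plates; a percent growth value below 10 was scored as active.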 Values without a mark were called inactive. Calls of active or inactive are those of the source.

Common to all, as to assay: NCI-60 one-dose screen, 48 h (100 = growth as untreated, 0 = no growth, -100 = all killed)
Conditions in all cases: 10 µM unless noted

Experiment [1] has as its system HCT-15 colon.
Experiment [2] relates to SNB-75 CNS.
In experiment [3] the test system is SNB-19 CNS.
Experiment [4] relates to U251 CNS.
Experiment [5] has as its system PC-3 prostate.
Experiment [6] has as its system SK-MEL-5 melanoma.
The test system of experiment [7] is UACC-62 melanoma.
The subject of experiment [8] is LOX IMVI melanoma.
Experiment [9] deals with SK-MEL-28 melanoma.
Experiment [10] has as its system SK-MEL-2 melanoma.
Experiment [11] relates to EKVX NSCLC.
Experiment [12] has as its system SN12C renal.
Experiment [13] concerns UO-31 renal.
In experiment [14] the test system is TK-10 renal.
For experiment [15], the system named is ACHN renal.
In experiment [16] the test system is CAKI-1 renal.
Experiment [17] concerns A498 renal.
Experiment [18] relates to CCRF-CEM leukemia.
Experiment [19] has as its system MOLT-4 leukemia.

As to `Cc1ccc2c(n1)C(=O)C(Cl)=C(Nc1ccc(C)c(C)c1)C2=O`, the growth in experiment [1] was 23.6%; in experiment [2], 87.6%; in [3], 56.2%; in experiment [4] it was 71.8%; in experiment [5] it was 45.3%; in experiment [6], 6.91% (active). The growth in [7] is 49.3%; in experiment [8], 0.982% (active); in experiment [9], 58.3%; in experiment [10] it was 40%; in [11] it was 52.6%; in [12], 0.141% (active). In addition, the growth in [13] is 44%; in experiment [14] it was 140%; in experiment [15], 57%; in experiment [16], 90%; in [17], 71.8%; in experiment [18], 30.8%. Also, in experiment [19], the growth was 60.1%.

With `C#C[C@]1(O)CC[C@H]2[C@@H]3CC=C4c5sc(N6CCN(C)CC6)nc5CC[C@]4(C)[C@H]3CC[C@@]21C`, the growth is 8.12% (active) in [1]; 75.2% in experiment [2]; 63.3% in [3]; 21.8% in [4]; 22.4% in [5]; 38.5% in experiment [6]. Further, the growth was 51.2% in experiment [7]; 25.6% in [8]; 31% in experiment [9]; 36.8% in experiment [10]; 76.6% in experiment [12]; 77.2% in [13]. Further, the growth in experiment [14] is 100%; in [15] it was 47.2%; in [16] it was 54.2%; in [17], 86%; in experiment [18] it was -8.52% (active); in [19] it was 1.27% (active).

On to `CN1CCN(Cc2ccc(NC(=O)c3cncc(C#Cc4cnc5ccc(OCC6COC6)nn45)c3)cc2C(F)(F)F)CC1`, for which the growth in experiment [1] is -32.9% (active); in experiment [2] it was -97.9% (active); in experiment [3] it was -44.9% (active); in [4] it was -66.8% (active); in experiment [5] it was -27.7% (active); in experiment [6] it was -97% (active). For the same compound, the growth is -49.8% (active) in [7]; -94% (active) in experiment [8]; -85% (active) in [9]; -78.4% (active) in experiment [10]; -71.6% (active) in experiment [11]; -30.6% (active) in [12]. Also, the growth in [13] was -92.3% (active); in experiment [14] it was -82.2% (active); in [15], -96.5% (active); in experiment [16], -92.8% (active); in experiment [18], -8.07% (active); in experiment [19], 1.49% (active).

`CCCCCCN1C=C/C(=C\C(=O)n2ccc3ccccc32)c2ccccc21`: the growth is 79.6% in experiment [1]; 65.8% in experiment [2]; 56.7% in [3]; 46.9% in experiment [4]; 58.6% in experiment [5]; 30.8% in experiment [6]. Besides, the growth in experiment [7] was 57.9%; in experiment [8] it was 18.7%; in experiment [9], 101%; in [10], 76%; in [11], 36.3%; in experiment [12], 67.6%. The growth was 52% in experiment [13]; 114% in [14]; 66.3% in experiment [15]; 61% in experiment [16]; 97.5% in [17]; 54.8% in experiment [18]. For the same compound, the growth in experiment [19] is 62%.

For `c1ccc(-c2cn3c(-c4c[nH]c5ccccc45)csc3n2)cc1`, the growth is 85.6% in [1]; 80.9% in experiment [2]; 59.7% in [3]; 61% in [4]; 43.2% in experiment [5]; 81% in [6]. The growth in [7] was 49.6%; in experiment [8] it was 83.7%; in [9] it was 71.9%; in experiment [10], 77.4%; in experiment [11], 72%; in experiment [12], 53.6%. The growth in experiment [13] is 73%; in experiment [14], 148%; in [15], 91.8%; in experiment [16], 77.9%; in experiment [17], 79.3%; in experiment [18] it was 53%. Moreover, in [19], the growth was 66.9%.

With `CN1CCN(c2ccc(Nc3nc(NCCNS(=O)(=O)c4ccc(Cl)cc4)c4sccc4n3)cc2)CC1`, the growth in [1] was 47.7%; in experiment [2], 72.9%; in [3] it was 104%; in experiment [4], 60.1%; in experiment [5] it was 81.8%; in experiment [6], 93.6%. Moreover, the growth in [7] is 98.5%; in experiment [8], 92%; in experiment [9], 94.5%; in [10], 110%; in experiment [11], 91.6%; in experiment [12] it was 97.7%. Also, the growth in experiment [13] was 80%; in experiment [14] it was 128%; in experiment [15], 98.2%; in [16], 72.8%; in experiment [17] it was 94.2%; in experiment [18], 75.7%. The growth in experiment [19] was 73.6%.

Regarding `CC(C)(O)c1cncc(-c2ccc3ncc(C#N)c(N4CCc5cc(F)c(Cl)cc54)c3c2)c1`, the growth in experiment [1] is 9.91% (active); in [2], -12.6% (active); in [3] it was 11.2%; in [4], 20.1%; in [5], 11.9%; in [6], -22.4% (active). The growth is -7.62% (active) in experiment [7]; 5.41% (active) in [8]; 9.63% (active) in experiment [9]; -5.06% (active) in experiment [10]; -10.5% (active) in experiment [11]; 17.1% in experiment [12]. Further, the growth was -2.66% (active) in experiment [13]; 14.3% in experiment [14]; 6.6% (active) in [15]; 0.608% (active) in experiment [16]; -18.3% (active) in [17]; 20.5% in experiment [18]. Further, the growth in experiment [19] is 5.17% (active).

`O=C(COc1ccc(/C=C2\C(=O)Nc3ccc(F)cc32)cc1)Nc1ccccc1`: the growth is 99.1% in experiment [1]; 94.7% in experiment [2]; 93.3% in experiment [3]; 94.4% in experiment [4]; 94.9% in [5]; 100% in experiment [6]. In addition, the growth was 88.1% in [7]; 79.6% in [8]; 106% in experiment [9]; 122% in [10]; 95.8% in [11]; 102% in experiment [12]. In addition, the growth in [13] was 85.4%; in experiment [14], 118%; in experiment [15], 93.7%; in experiment [16], 82.4%; in experiment [17], 99%; in experiment [18], 96.9%. For the same compound, the growth in experiment [19] is 99.2%.
